Source: PMC13494018
Values without a mark were called inactive. The rule behind the calls is not given here.

B1: d4r5_design_ppi_266_dldesign_0_cycle0_af2pred (protein)
chain: HMLKKLALEKAKEALEKAKEGLKLAKEGKLEEAAKKLQEARELKAEALSLGKKEKSIKKIIEEKAKEVKKIIKEAQKEAKKKK
B2: d4r5_design_ppi_53_dldesign_0_cycle0_af2pred (protein)
chain: MKEKQEEARNDAIIESAKMAGAKNPEIGKLLKKATELTLENEEGKEEAKKLIEEVAKKGEEDTAKKLEKAVEALVKKKKEEEKKKK
B3: d4r5_design_ppi_153_dldesign_0_cycle0_af2pred (protein)
chain: LLEEVKKLSEEALKLAKEAKETGSEELREKAREKAKEALELGKKDPEALKIASEATQKMLEIWAEGKAKKNK
B4: d4r5_design_ppi_255_dldesign_0_cycle0_af2pred (protein)
chain: SEVEETKKKLAEASAELSELAAEADANPALAAAGKLAREALKKARELGKEGEENPEKALELYKKALEYAEKALKEVKALIEKAK
B5: d4r5_design_ppi_66_dldesign_0_cycle1_af2pred (protein)
chain: GAAEEAAKKAKEEADKAIEAAKKGEKEGAEALLKAAKKLAEAAQKALEAAAEYPEKREEFLKLAKELRKAAKEAEEKAKAEIEAKKKA
B6: d4r5_design_ppi_305_dldesign_0_cycle1_af2pred (protein)
chain: KEKEMKKEVKKALEEAKKAAEEAIKSGDVKKLKEAAVKAQEAATVAKYIASKAKDKEVKKEAKKAAKEALELAKKVAEEAKKAE
B7: d4r5_design_ppi_122_dldesign_0_cycle1_af2pred (protein)
chain: DAEKIAKADKLMEEAKKLAATGKKRKEALEKYKEAAALYAEVDPALAKEAIAKGQEALSEGRENEAEKRLK
B8: d4r5_design_ppi_48_dldesign_0_cycle1_af2pred (protein)
chain: KAEELLKKGEELMEEGINSENKEEGEKKVKEGAVYYKEGLIEKNPEEPVSEQVKKAKEIYEKYEKELKEKHEKK
B9: d4r5_design_ppi_305_dldesign_0_cycle0_af2pred (protein)
chain: MEEKLKKEVEEALKKAEKAAKEAKASGDVKALKEAAMKANEAAAEARAYAAKSKDKETKKFAEEAAKKALELAKETVEAAKKAA
B10: d4r5_design_ppi_288_dldesign_0_cycle0_af2pred (protein)
chain: MTKAENAAKILEYAAEADALGDKETAKKLRELAKKAREATAEEAKKLAKEAEKLLKEAEEKKEKEEKEEKEKKEEEEKK
B11: d4r5_design_ppi_292_dldesign_0_cycle1_af2pred (protein)
chain: SMAKELSEALREAVRAAREAVETRGEEVKEEMVELVYKAFDSDLEETKKIAEEIKRRAEEAREERRRRLE
B12: d4r5_design_ppi_343_dldesign_0_cycle1_af2pred (protein)
chain: GEEEEKKKKLNELQDEAAEAIGEVYLEAKKTGELELAKEVSKKVRKALKDPEEAKKAIEEAKKEAKKLKKKL
B13: d4r5_design_ppi_292_dldesign_0_cycle0_af2pred (protein)
chain: MKAKETAKALREAVKAAQEAVKAKGEEVKPEMSKLLEEAASSDAEETKKIAEEIKKKAKEVKEEKKKEEE
B14: d4r5_design_ppi_307_dldesign_0_cycle0_af2pred (protein)
chain: SAEKKAREESEKLREELRKKKEEAIARVKAYLAEKAKKDPSKAAEYEAKAKEVEAGGSGTATAALKEVKAEEAAEAAAKAAAA
B15: d4r5_design_ppi_185_dldesign_0_cycle1_af2pred (protein)
chain: NEEALKKALEEAKKLVEEAGKKAGPEVQEKADRLIKVSERKRKLDPEAGALQGIFGAKGLEPDIDKELAKKIIEAFKKALELA
B16: d4r5_design_ppi_320_dldesign_0_cycle1_af2pred (protein)
chain: ATPEEQKKESDYFKEVQKLAKEKAEAAAADPEAKQLALNLPLAAADPEEGKKVAAQVDKRLAALKAAKAAAAA
B17: d4r5_design_ppi_239_dldesign_0_cycle0_af2pred (protein)
chain: MGKELQKLADEANKKAKAIAKTLKENLKLAKELSPELAKEAEAAKKALAAARLTFADDLEKGKEELKAVEKDVEALKAKIEKAAA
B18: d4r5_design_ppi_147_dldesign_0_cycle1_af2pred (protein)
chain: SVQERARLAAKATRAAHKAKVAAKKIIELGGDKEKAKKLAKEAEKALEKAEEAMADPSKLEELKKATEEAEKLAKEALKEYEKLLA
B19: d4r5_design_ppi_196_dldesign_0_cycle0_af2pred (protein)
chain: ALAEAVAAAAEAAAEAAKKNEVTKPIAEKLEEISKKAKELAKEAKENPELKEKAEKEAEKLREELKKLREEAKKLIAEKKAEEAAKA
B20: d4r5_design_ppi_186_dldesign_0_cycle0_af2pred (protein)
chain: LEEVKEKAKEILEKAEKEMKAAKKVSEVNEIRRKGLKELAELGKSSSPEGKKIAYEKREELIEAAGEAMAKKL
B21: d4r5_design_ppi_302_dldesign_0_cycle0_af2pred (protein)
chain: SEAEKLYAEALQYANIAKSAYEVNKEAGKEEYKEAKKYVEKLKEVDPEKGEEAEKEVEEKKAEAEKEYEKK
B22: d4r5_design_ppi_205_dldesign_0_cycle1_af2pred (protein)
chain: GEEEAKKAKEKAKKEAKELTDLVDEVAALSGAEAARAYAEKRAKNLVEKAAKEGPEAEKAAKEAAEKILKRAEEIAKAEA
B23: d4r5_design_ppi_48_dldesign_0_cycle0_af2pred (protein)
chain: KAEELFKKGLELVKEGIESEDKEKGKELVKKGSVLFREGLLEKYSEEPASEVVKIAQKIHEEWEKLLEEEFKKK
B24: d4r5_design_ppi_64_dldesign_0_cycle1_af2pred (protein)
chain: AAAGTATAETIVNLREAEHILKLLEKNKNIPKEQAEVFIKDSEEIIKEVEEALKKGLVSKELAEKALEAAKKALEAAKKAYKK
B25: d4r5_design_ppi_266_dldesign_0_cycle1_af2pred (protein)
chain: GEEAKKALELAKKAVEEAKRGLALAKAGKLEEAAKELQKARELMAEALALGKKNPEVLEEVKKLAKEVKELIREAMEEAKKHR
B26: d4r5_design_ppi_142_dldesign_0_cycle0_af2pred (protein)
chain: MEEKRLEALKSQVEHAGEAAEKYGKELGEEEVKKARELKEKALKASAEEARELLKELRKFGKELKKKVEAKKAA
B27: d4r5_design_ppi_300_dldesign_0_cycle0_af2pred (protein)
chain: SEVEEKAKKLVKEAAESTPEEAKKKGREVVELAKEHPEVAPVAAKAADEAAEVAKKKDKEVYIILAKTSAQLDAIAA
B28: d4r5_design_ppi_186_dldesign_0_cycle1_af2pred (protein)
chain: VEEVKEKAEEVLKKATEAMKAAKTVEEVRKIRREGHKELRKLGEEGTPESKEIAYKYIEKLNEAAADAISKLL
B29: d4r5_design_ppi_73_dldesign_0_cycle0_af2pred (protein)
chain: MKAVEELKERAKRRLKEAEEKHKENPLKGAAQAYAAAEYVKNFAEAAAKKYPEYKEELLAAGKEYAKELEEKAKEFEEEAKKLA
B30: d4r5_design_ppi_284_dldesign_0_cycle1_af2pred (protein)
chain: AAAEVQAKLEAAAKKAEELAKDPALKEAAEAAAKALTAAKSLPPEEAAPALVATNNALQDARFEATEKAFK
B31: d4r5_design_ppi_332_dldesign_0_cycle1_af2pred (protein)
chain: DVEALVAEAVALIAGDPADAPAARAAAEAAAAALLDATLDDPAAVALLEALAAAAAANPHMADVAATLAKALATAKKIVADQKEATS
B32: d4r5_design_ppi_312_dldesign_0_cycle1_af2pred (protein)
chain: DFEEAKKKAEEALKKLEELAKELGEEGKKLYEYAKKKFEKYSDDAASVEAAYYIIKGAYKKAEELLKEKKEKKKKEE
B33: d4r5_design_ppi_197_dldesign_0_cycle1_af2pred (protein)
chain: GKVEKEVKAAAEKAKKLVEEAKKLAESGDKETAKEGMKLAEEALKLAREAGKKAKKAGVKEELVKELEKLAEEAIEVRLDGLEVLAK
B34: d4r5_design_ppi_63_dldesign_0_cycle1_af2pred (protein)
chain: SLAEEAEKKLKEYAALRIEAGDLSEEEAKKTFKEIAKEAKELAKKLEADPNAKEVAKKAKKLAGAAESAAKAIEKA
B35: d4r5_design_ppi_307_dldesign_0_cycle1_af2pred (protein)
chain: GAREKAREESEKIRKELREKKKEAVAYVEAYLKKKAEANPEYAAEYEAKAEKVRNGGSGTATKALKEVKAEEAAEAAAKAAAA
B36: d4r5_design_ppi_147_dldesign_0_cycle0_af2pred (protein)
chain: SITERAKLAAEATRAAHRAEAAAKELIKLGGDKKEAEKLRKEAKKALEKAEEAAAKPEKLEELKKETEKAKKIAEEAKKELEELKK
B37: d4r5_design_ppi_337_dldesign_0_cycle0_af2pred (protein)
chain: SHYEKAREYVKKAIKALKEGKEKEAKEYAKKAAEEIAKTDAEKAREIAKEMRKGVKEVGAGKVGGEMVALIQEARAEAAARNS
B38: d4r5_design_ppi_251_dldesign_0_cycle1_af2pred (protein)
chain: MEKLKEIEEAAKKKLEEGAKKGEEAFKKAITEANLLAASDPEYSKEARAAVKKLAKEKKKELEEKKKKEEEEKKLK

Biological target: VTCN1, Q7Z7D3
Sequence (Q7Z7D3 whole entry): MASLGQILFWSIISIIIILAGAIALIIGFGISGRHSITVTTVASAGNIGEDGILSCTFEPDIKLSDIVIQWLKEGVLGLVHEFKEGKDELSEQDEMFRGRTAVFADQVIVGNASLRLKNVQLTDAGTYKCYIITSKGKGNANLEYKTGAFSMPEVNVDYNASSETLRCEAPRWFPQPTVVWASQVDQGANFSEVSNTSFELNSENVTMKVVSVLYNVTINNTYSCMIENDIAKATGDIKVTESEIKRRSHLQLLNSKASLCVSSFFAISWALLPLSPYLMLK

Row | Binder | binding in a display sort
1 | B1 | not found
2 | B2 | not found
3 | B3 | not found
4 | B4 | not found
5 | B5 | not found
6 | B6 | not found
7 | B7 | not found
8 | B8 | not found
9 | B9 | not found
10 | B10 | not found
11 | B11 | not found
12 | B12 | not found
13 | B13 | not found
14 | B14 | not found
15 | B15 | not found
16 | B16 | not found
17 | B17 | not found
18 | B18 | not found
19 | B19 | not found

Row | Binder | binding in a display sort
20 | B20 | not found
21 | B21 | not found
22 | B22 | not found
23 | B23 | not found
24 | B24 | not found
25 | B25 | not found
26 | B26 | not found
27 | B27 | not found
28 | B28 | not found
29 | B29 | not found
30 | B30 | not found
31 | B31 | not found
32 | B32 | not found
33 | B33 | not found
34 | B34 | not found
35 | B35 | not found
36 | B36 | not found
37 | B37 | not found
38 | B38 | not found
